# Compound activity as filed in PubChem.
# Rows were chosen to be rich in hits. Some 15% of all compounds tested hit in one or more screens of this group.
# Sm TGR inh = inhibitors of Schistosoma mansoni thioredoxin glutathione reductase; Potency, µM (titrated, usually from 114 µM), without a hit: at the highest dose activity change, negative = inhibition, most hits filed as inhibitors; purified TGR, DTNB reduction, TNB absorbance 405 nm; 360,000 tested, 3% active; further: potency means the concentration at half of the fitted maximal effect; on the % scale 0 is the no-effect control and ±100 the full control effect; nearly all actives have a fitted effect of over 60% in size
#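 TGR 20 nM + NADPH 100 uM (dispensed conc.), cpd preinc 15 min RT; start with NADPH (500 uM addition) then DTNB (15 mM addition). Kinetic TNB absorbance, 405 nm filter. Four-parameter Hill fit across titration.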
# HCMV antiviral = human cytomegalovirus inhibition; HFF cells, HCMV-luciferase reporter, 72 h; hits give low values; activity change, negative = inhibition, % at 57.5 µM; 410,000 tested, 4.5% active; AID 1259415; in the data active means activity change below about -60%; inconclusive means no clear call, values can overlap the other calls; inactive means above about -39%; further: on the % scale 0 is the no-effect control and ±100 the full control effect
#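 Two-dose cell screen: HFF monolayers treated with compounds and infected with luciferase-expressing HCMV at 1 PFU/cell, 72 h at 37C, then lysed for luciferase measurement.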
# SARS PLpro yeast = inhibitors of SARS-CoV papain-like protease in yeast. 330,000 tested, 0.19% active. S. cerevisiae expressing SARS-CoV PLpro, growth rescue. Potency, µM (doses to about 32.9 µM), inactives show top-dose activity, positive = growth rescue, hits mostly activators; calls by dose curve; further: potency means the concentration at half of the fitted maximal effect; 0% is about no effect; nearly all actives have a fitted effect of over 55% in size
# HCV inhibitor = blocks hepatitis C virus; AID 651820; Potency, µM (titrated, usually from 41.8 µM), inactives show at the top dose activity change, negative = inhibition, usual class: inhibitors; Huh7.5.1 HCVcc-Cre infection, luciferase reporter, 44 h; 340,000 tested, 3.4% active; further: potency means the concentration at half of the fitted maximal effect; on the % scale 0 is the no-effect control and ±100 the full control effect
#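 HCVcc-Cre virus at an moi near 0.5 was added right after compound to cells cultured 4 h from seeding (1,000 cells/well). Luciferase activity was determined 44 h later, 15 min after substrate addition at RT.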
# Pf growth 96h = P. falciparum growth inhibition at 96 hour, primary screen for plastid delayed-death inhibitors | Potency, µM (doses to about 28.7 µM), inactives show top-dose activity change, negative = inhibition, usual class: inhibitors | AID 504834 | P. falciparum luciferase reporter growth, 96 h | 320,000 tested, 6.9% active; further: potency means the concentration at half of the fitted maximal effect; on the % scale 0 is the no-effect control and ±100 the full control effect
#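 P. falciparum expressing integrated firefly luciferase, in erythrocytes at 2% hematocrit, 0.05% parasitemia, incubated with compounds 96 h at 37 C, 5% CO2. Growth inhibition read as loss of luminescence; two-generation exposure targets delayed-death apicoplast inhibitors.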
# Pf growth 48h = P. falciparum growth inhibition at 48 hours (one generation). P. falciparum luciferase growth in erythrocytes, 48 h. Potency, µM (top dose mostly 28.7 µM), without a hit: at the top dose activity change, negative = inhibition, hits mostly inhibitors. 310,000 tested, 5.9% active. AID 504832; further: potency means the concentration at half of the fitted maximal effect; on the % scale 0 is the no-effect control and ±100 the full control effect
#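 Here the parasites carry a stable luciferase gene and grow inside erythrocytes in Albumax-based RPMI medium with compound for one erythrocytic cycle. Activity is scored as loss of luminescent signal.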
# * hit, by the source's call; ? = inconclusive; . = not tested or not shown; [ ] = dose if it differs, or a comment. Unless noted, the call rests on the fitted dose curve; in most records, active means well fitted curve in the direction sought with a large enough effect; inconclusive means small, poorly fitted or top-dose-only effect, or another doubt; inactive means no such curve, though single readings can be large; an effect the other way counts as inactive or inconclusive.
SMILES,Sm TGR inh,HCMV antiviral,SARS PLpro yeast,HCV inhibitor,Pf growth 96h,Pf growth 48h
COc1ccc(NC(=S)Nc2cccc(C)n2)cc1,-25%,?,0%,?,?,4.7µM*
COc1cc2cc(C(=O)NCCc3ccccc3)[nH]c2cc1OC,89µM*,5,0%,-18%,?,8%
O=C(c1ccco1)N1CCN(c2ncnc3scc(-c4ccccc4)c23)CC1,0%,-23,-7%,?,0%,.
CCOC(=O)c1cnc(-n2nc(C)cc2C)nc1NCCc1ccccc1,-5%,-92*,-22%,-20%,-9%,4.1µM*
CN1CC(C(=O)c2cccc(C(F)(F)F)c2)C(c2ccc(Cl)cc2)C1 (configuration not stated),-3%,-72*,-2%,-17%,?,?
COc1cc(C=Cc2nnc3c4ccccc4cnn23)cc(OC)c1OC,.,-11,.,.,.,.
COc1cc(/C=C2\N=C(C)OC2=O)cc(Cl)c1OC(C)=O,10µM*,-1,2%,7%,45%,36%
CCCCn1c(N)c(N(CCOC)C(=O)CCCc2cccs2)c(=O)[nH]c1=O,-2%,-13,.,-5%,2%,6%
N#Cc1cccnc1N1CCN(C(=O)c2ccccc2)CC1,3%,-39,-1%,14%,36%,1%
CC(C)c1ccc(NC(=O)C2(C)Cc3c(-c4cccc(C(F)(F)F)c4)ccnc3O2)cc1 (configuration not stated),.,6,.,.,.,.
O=C(Nc1ccccc1C(=O)O)c1cccc(NC(=O)c2ccccc2Cl)c1,0%,5,-3%,10%,10µM*,15%
COc1cccc(NC(=O)c2cccc(N3C(=O)C4C5C=CC(C5)C4C3=O)c2)c1 (configuration not stated),-21%,-25,1%,-15%,?,?
CC1CC(C)CN(S(=O)(=O)c2ccc(C(=O)N3CCN(c4ccccc4)CC3)cc2)C1 (configuration not stated),-28%,-25,1%,10µM*,?,?
Cc1nc(-c2ccc(S(=O)(=O)NCc3cccnc3)s2)cs1,-20%,-17,-2%,?,4%,37%
CC(=O)c1ccc(NC(=O)C(C)n2nc(-c3ccccc3)c3cc(Cl)ccc32)cc1 (configuration not stated),2%,-18,-1%,?,1.2µM*,?
COC(=O)c1sc2nc(SCc3ccccc3C)n(N)c(=O)c2c1C,-7%,-26,-28%,?,?,-5%
COc1cc2ccccc2cc1C(=O)Nc1ccc2oc(-c3ccc(Cl)cc3)nc2c1,1%,-13,.,.,.,.
CCOC(=O)[C@H]1[C@H]2COc3ccccc3[C@@H]2N2C(=O)c3cc(OC)ccc3NC(=O)[C@@]12C,0%,-17,2%,-3%,?,5.2µM*
CCOc1ccc(Cc2nnc(SCC(=O)c3ccc(OC)cc3)o2)cc1,-1%,1,4%,8.9µM*,12µM*,-16%
CCOC(=O)c1ccccc1NC(=O)CN1C(=O)CC(c2ccco2)Sc2ccccc21 (configuration not stated),-3%,-29,.,.,.,.
CCOC(=O)c1c(NC(=O)C2=C(C)NC(=S)NC2c2ccc(F)cc2)sc(C)c1C (configuration not stated),-9%,-14,7%,8.9µM*,?,?
CC(=O)c1c(C)oc2ccc(N(C(=O)C3CCCCC3)S(=O)(=O)c3cc([N+](=O)[O-])ccc3C)cc12,0%,-29,17%,?,3.7µM*,12%
O=C(CN1C(=O)COc2ccc(S(=O)(=O)N3CCCCCC3)cc21)Nc1cccc(Cl)c1,0%,-72*,.,.,.,.
COc1ccc(Nc2nc(-c3cccs3)nc3ccccc23)cc1S(=O)(=O)N1CCOCC1,.,?,.,2.8µM*,.,.
O=C(Nc1ccc(NC(=O)c2cccs2)c(Cl)c1)c1cccs1,-3%,?,-2%,11µM*,?,-13%
SMILES,Sm TGR inh,HCMV antiviral,SARS PLpro yeast,HCV inhibitor,Pf growth 96h,Pf growth 48h
CCOc1cc(C=C2C(=O)NC(=O)NC2=O)ccc1OS(=O)(=O)c1ccccc1,22µM*,.,-1%,-3%,-14%,.
COc1cccc(N2CCN(C(=S)Nc3ccccc3OC)CC2)c1,0%,2,2%,-6%,9.3µM*,-14%
Cc1ccc(C(=O)c2coc3c2C(=O)C(=O)c2ccccc2-3)cc1,?,-23,-40%,?,-93%,.
CN(CCc1ccccc1)C(=O)c1ccc(NC(=O)Cc2ccc(NC(=O)C3CCCN(C(=O)c4ccccc4)C3)cc2)cc1 (configuration not stated),.,-76*,.,-16%[8.37 µM],.,.
CCN=C1NC(c2ccccc2C(F)(F)F)C(C(=O)OC)=C(C)N1C (configuration not stated),.,60,.,.,.,.
Cc1cccc(Nc2nc(NCCCN3CCOCC3)nc(N)c2[N+](=O)[O-])c1,2%,?,13%,?,?,15µM*
CC(Sc1nc2ccccc2c(=O)n1C)C(=O)N(C)C1CCCCC1 (configuration not stated),3%,-79*,-2%,?,?,1.9µM*
CCc1nc(Nc2ccc(F)c(Cl)c2)c2c3c(sc2n1)CCCC3,5%,?,.,.,.,.
Cc1ccc2c(c1)c(=O)c(C(=O)c1ccncc1)cn2CC(=O)Nc1ccccc1Cl,-7%,88,.,.,.,.
CCOC(=O)CSc1nc2nc(C)cc(C)n2n1,-1%,-26,1%,14%,40%,5%
Cc1cccc(NC(=O)c2sc3nc(-c4cc5ccc(O)cc5oc4=O)[nH]c(=O)c3c2C)c1,-1%,-8,.,.,.,.
CC(C)(O)/C=C/C(=O)C(C)(O)C1C(O)CC2(C)C3CC=C4C(C=C(O)C(=O)C4(C)C)C3(C)C(=O)CC12C (configuration not stated),.,-97*,.,?,.,.
CCC(=O)N1CCN(c2ccc(-n3c(=O)ccc4cnc5ccc(-c6cnc7ccccc7c6)cc5c43)cc2C(F)(F)F)CC1,.,-83*,.,.,.,.
COc1ccc(NC(=O)CN(C)C(=O)c2cccc(S(=O)(=O)N3CCN(c4ccc(F)cc4)CC3)c2)cc1,.,-73*,.,13µM*,.,.
Cc1ccc2nc(Cc3ccc(N)cc3)[nH]c2c1,10%,33,-12%,4%,99%,30%
N#C/C(=N\Nc1ccc(Cl)c(Cl)c1)C(=O)C1CC1,12%,-100*,-9%,?,70%,100%
CCCCc1cc(=O)oc2cc(OCC(=O)N3CCC(C(N)=O)CC3)ccc12,3%,?,6%,-13%,?,?
Cc1oc(-c2ccc(C(=O)NCc3ccccc3F)cc2)nc1COc1ccccc1,3%,-16,.,.,.,.
